Hits are enriched below; roughly 19% of the tested compounds scored in any of these assays.
KB-V1 cytotox = kills drug-selected multidrug resistant KB-V1 cells. KB-V1 MDR cells viability, CellTiter-Glo, 72 h. Potency, µM (series often up to 46.1 µM), most hits filed as cytotoxic. 3.4% of 400,000 active; also: nearly all actives have a fitted effect of over 60% in size
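KB-V1 cells (P-gp-expressing MDR subline of KB-3-1) in phenol-red-free DMEM with 10% FBS were exposed to library compounds over a concentration series for 72 h at 37 degrees C. Viability read by CellTiter-Glo luminescence; concentration-effect curves fitted after normalization.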
KB-3-1 cytotox = kills parental KB-3-1 adenocarcinoma cells | KB-3-1 viability, CellTiter-Glo ATP luminescence, 72 h | Potency, µM (highest dose often 46.1 µM), hits mostly cytotoxic | 1.4% of 400,000 active; also: nearly all actives have a fitted effect of over 60% in size
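Using CellTiter-Glo luminescence, growth of non-resistant KB-3-1 adenocarcinoma cells is assessed 72 h after pin-tool compound addition at 37 °C. Normalized responses across the concentration series yield fitted curves.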
HT1080-NT tox = kills 2HG-producing HT-1080-NT fibrosarcoma cells; 1.6% of 360,000 active; HT-1080-NT fibrosarcoma viability, CellTiter-Glo ATP luminescence, 48 h; AID 686970; Potency, µM (titrated, usually from 46.1 µM), inactives show at the top dose activity, negative = less viability, hits mostly cytotoxic;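 also: NT is the 2HG producing partner of a matched IDH1 knockdown line; 0% = DMSO-treated cells and -100% = media-only wells without cells; nearly all actives have a fitted effect of over 55% in size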
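Luminescent CellTiter-Glo readout after 48 hours of compound exposure at 37 degrees C defined viability of HT-1080-NT cells. Activity was normalized to DMSO wells and cell-free media wells; concentration-response curves were fitted and assigned curve classes.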
HT1080 IDH1KD tx = toxicity to HT-1080 IDH1 knockdown cells (counter line) | HT-1080 IDH1 knockdown viability, ATP luminescence, 48 h | Potency, µM (titrated, usually from 46.1 µM), for the others: at the top dose activity, negative = toxicity, usual class: cytotoxic | 2% of 360,000 active | AID 686971;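 also: 0% = DMSO wells and -100% = cell-free medium wells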
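CellTiter-Glo luminescence after 48 h compound exposure at 37 degrees C of IDH1-knockdown HT-1080 cells in 5% FBS RPMI. %Activity scaled between DMSO wells and cell-free media wells, with curves fitted and assigned curve classes.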
DT40 TDP1 no CPT = qHTS for Inhibitors of human tyrosyl-DNA phosphodiesterase 1 (TDP1): qHTS in cells in absence of CPT. 15% of 420,000 active. Potency, µM (top dose mostly 46.2 µM), for the others: at the highest dose activity change, negative = growth inhibition, hits mostly inhibitors. DT40 Tdp1-/- hTDP1 cells, no CPT, ATP luminescence, 48 h; also: nearly all actives have a fitted effect of over 55% in size
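Cells were dispensed at 400 per well, compounds added by pin tool, plates incubated ≥48 hr at 37 °C, then CellTiter-Glo added for 30 min at room temperature before luminescence reading. Line: DT40 Tdp1-/- complemented with hTDP1; camptothecin omitted.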
TDP1 cell CPT = DT40-hTDP1 cell growth loss with CPT | chicken DT40 Tdp1-/-;hTDP1 cells + 20 nM CPT, ATP luminescence, 48 h | Potency, µM (doses to about 46.2 µM), for inactives: top-dose activity change, negative = growth inhibition, hits mostly inhibitors | 12% of 420,000 active | AID 686979; also: nearly all actives have a fitted effect of over 55% in size
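Cell growth measured by CellTiter-Glo luminescence after a minimum 48 h, 37 C compound exposure with 20 nM CPT in Tdp1-knockout DT40 cells stably expressing hTDP1, seeded 400/well; qHTS titration format.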
Active calls of the source: *; i = inactive; ? = inconclusive; . = no result shown. Calls follow the shape of the dose curve; as a rule, active = well fitted curve in the direction sought with a large enough effect; inconclusive = small, poorly fitted or top-dose-only effect, or another doubt; inactive = no such curve, though single readings can be large; an effect the other way counts as inactive or inconclusive. Unless noted, % is scaled to controls: 0 for no effect and ±100 for the full control effect; potency is read from the fitted curve at half-maximal effect.

SMILES | KB-V1 cytotox | KB-3-1 cytotox | HT1080-NT tox | HT1080 IDH1KD tx | DT40 TDP1 no CPT | TDP1 cell CPT
CCS(=O)(=O)Nc1ccc(C2=NN(C(=O)c3ccco3)C(c3ccc(Cl)o3)C2)cc1 (stereo not given) | i | ? | -18% | -28% | 23µM* | ?
Cc1ccc(C)c(NP(=O)(Oc2ccccc2)Oc2ccccc2)c1 | i | ? | ? | ? | 16µM* | ?
CCOC(=O)C1(c2ccccc2)CCN(CCc2ccc(NC(=O)CCC(=O)O)cc2)CC1 | i | i | 14% | 15% | 4% | 36%
O=c1[nH]c(=O)n(Cc2ccco2)c(O)c1C=NCCN1CCNCC1 | i | i | 8% | 2% | 3% | 0%
CC(C)CCC(=O)O[C@H]1CC[C@H]2[C@@H]3CCC4=CC(=O)CC[C@]4(C)[C@H]3CC[C@]12C | . | . | . | . | 0% | -6%
CCOC(=O)C1(CCCc2ccccc2)CCN(C2CCC2)CC1 | i | i | -4% | -9% | ? | -23%
COc1ccccc1CCNC1C2CC3CC(C2)CC1C3 (stereo not given) | 15µM* | i | -16% | -11% | ? | -12%
C#CCN1C(=O)S/C(=C\c2ccc(N3CCOCC3)cc2C)C1=O | i | i | 12% | 16% | 7.3µM* | ?
C=CCN1C(=O)NC(=O)/C(=C/c2cnc(SC)nc2)C1=O | i | i | -2% | -3% | -14% | -11%
Cc1ccc(Cn2ccccc2=N)cc1 | i | i | 13% | 9% | -23% | -8%
CCOc1cc2c(cc1OCC)-n1cccc1C(c1ccc(OC)c(O)c1)NC2 (stereo not given) | i | i | -21% | -3% | 18µM* | ?
COC(=O)C1=C(c2cccc(OCc3ccccc3)c2)C[C@@H]2CC[C@H]1N2C(=O)NCCOc1ccc(OC)cc1 | ? | ? | -2% | -3% | ? | 23µM*
CCc1nc2ccc(C(=O)N3CCN(C(=O)c4ccco4)CC3)cn2c1N(C)Cc1ccc(OC)cc1 | i | i | ? | 2% | ? | ?
CC(N)[C@@H](O)c1ccccc1 (stereo not given in full) | . | . | . | . | 13% | 2%
CC(=O)OCC1=C(C(=O)O)N2C(=O)C(NC(=O)CCCC(N)C(=O)O)C2SC1 (stereo not given) | . | . | . | . | -23% | ?
C[C@@H]1CCC2[C@@H](C)C(=O)O[C@@H]3OC4(C)CCC1[C@@]23OO4 (stereo not given in full) | i | i | -4% | 0% | 8.2µM* | 4.1µM*
CCC(Oc1ccc(Cl)cc1)C(=O)OC1CC2CCC(C1)N2C (stereo not given) | . | . | . | . | 10µM* | 13µM*
Cc1ccc(C(=O)O)cc1N=Nc1c(O)[nH]c(=O)[nH]c1=O | i | i | -1% | 19% | -6% | 5%
CCC1(c2ccccc2)C(=O)NC(=O)N(C(=O)c2ccccc2)C1=O (stereo not given) | . | . | . | . | -21% | -19%
CCc1cc(-c2nnn(CCC3COCCO3)c2CC)cc(CC)c1-c1cn(Cc2ccc3ccccc3c2)nn1 (stereo not given) | 5.8µM* | ? | -1% | -21% | 8.2µM* | 21µM*
O=C(c1cc2c(s1)-c1ccccc1OC2)N1CCC2(CC1)OCCO2 | 13µM* | i | ? | ? | ? | ?
COc1cccc(C(c2nnnn2-c2c(C)cccc2C)N2CCC(n3c(=O)[nH]c4ccccc43)CC2)c1OC (stereo not given) | ? | ? | ? | ? | 5.8µM* | 5.8µM*
